# Measurements reported in PubChem BioAssay (EPA / NIEHS).
# Calls of active or inactive are those of the source. Rule for the calls: active = hit-call score of the fitted dose curve at least 0.9, where 1 is the maximum; inactive = score below 0.9.
# Tests used:
# [1] = read-out: Vascular cell adhesion molecule 1 (VCAM1), VCAM1 (gene 7412); experiment: BSK_hDFCGF_VCAM1: BioMAP Diversity Plus: hDFCGF Assay for Vascular cell adhesion molecule 1 (VCAM1) Biomarker Activity (AID 2283065); settings: primary human foreskin fibroblasts; actives raise or lower the signal;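 for AC50: VCAM-1 protein level quantified by ELISA after 24 h chemical exposure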
# Procedure, shortened: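 Cells are dosed, cultured for 24 h, then VCAM-1 is quantified by ELISA; signal increases and decreases are both fitted relative to DMSO.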
# [2] = read-out: Plasminogen activator inhibitor-1 (PAI1), SERPINE1 (gene 5054); experiment: BSK_hDFCGF_PAI1: BioMAP Diversity Plus: hDFCGF Assay for Plasminogen activator inhibitor-1 (PAI1) Biomarker Activity (AID 2283066); settings: primary human foreskin fibroblasts; actives raise or lower the signal
# Procedure, shortened: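 PAI-1 levels in human dermal foreskin fibroblasts were quantified by ELISA 24 h after dosing, with gain or loss analysed against DMSO. Overt cytotoxicity was checked by sulforhodamine B total-protein staining in parallel cultures.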
# [3] = read-out: Intercellular Adhesion Molecule 1 (ICAM1), ICAM1 (gene 3383); experiment: BSK_KF3CT_ICAM1: BioMAP Diversity Plus: KF3CT Assay for Intercellular Adhesion Molecule 1 (ICAM1) Biomarker Activity (AID 2283067); settings: primary human keratinocytes with fibroblasts; actives raise or lower the signal
# Procedure, shortened: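 Dose the keratinocyte/fibroblast co-culture, wait 24 h, measure ICAM-1 by ELISA, then fit increases or decreases against DMSO. Cytotoxicity is checked in parallel cultures by SRB total-protein staining.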
# [4] = read-out: Interferon-gamma inducible Protein 10 (IP10), CXCL10 (gene 3627); experiment: BSK_KF3CT_IP10: BioMAP Diversity Plus: KF3CT Assay for Interferon-gamma inducible Protein 10 (IP10) Biomarker Activity (AID 2283068); settings: primary human keratinocytes with fibroblasts; actives raise or lower the signal
# Procedure, shortened: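 ELISA read-out of IP-10 after 24 h chemical dosing of human skin primary co-culture (keratinocytes, foreskin fibroblasts). Gain or loss of signal relative to DMSO, bidirectional curve fit.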
# [5] = BSK_KF3CT_SRB: Viability Assessment in the BioMAP Diversity Plus: KF3CT Assay (AID 2283069); settings: primary human keratinocytes with fibroblasts;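 note: fitted for both signal gain and loss against DMSO baseline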
# Procedure, shortened: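 Overt cytotoxicity is assessed as total protein by sulforhodamine B staining in parallel human skin co-cultures at 24 h after dosing. DMSO serves as negative control and baseline.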
# [6] = read-out: Interleukin-1 alpha (IL1a), IL1A (gene 3552); experiment: BSK_KF3CT_IL1a: BioMAP Diversity Plus: KF3CT Assay for Interleukin-1 alpha (IL1a) Biomarker Activity (AID 2283070); settings: primary human keratinocytes with fibroblasts; actives raise or lower the signal
# Procedure, shortened: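 Readout is IL-1a level by ELISA, compared bidirectionally with DMSO as baseline. Cells: human keratinocytes co-cultured with foreskin fibroblasts, harvested 24 h post-dose.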
# [7] = read-out: TIMP metallopeptidase inhibitor 2 (TIMP2), TIMP2 (gene 7077); experiment: BSK_KF3CT_TIMP2: BioMAP Diversity Plus: KF3CT Assay for TIMP metallopeptidase inhibitor 2 (TIMP2) Biomarker Activity (AID 2283071); settings: primary human keratinocytes with fibroblasts; actives raise or lower the signal
# Procedure, shortened: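 TIMP-2 measured by ELISA at 24 h in human keratinocyte/fibroblast primary co-cultures exposed to chemicals. Both increases and decreases were fitted against DMSO. Parallel cultures were stained with SRB for total protein as an overt-cytotoxicity check.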
# [8] = read-out: C-C motif chemokine 2 (Homo sapiens) (UniProt P13500); experiment: BSK_KF3CT_MCP1: BioMAP Diversity Plus: KF3CT Assay for Monocyte Chemoattractant Protein 1 (MCP1/CCL2) Biomarker Activity (AID 2283073); settings: primary human keratinocytes with fibroblasts; actives raise or lower the signal
# Procedure, shortened: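 Keratinocytes and foreskin fibroblasts were co-cultured, dosed with chemical, and sampled 24 h later. MCP-1 was quantified by ELISA, and the endpoint was analyzed with bidirectional fitting using DMSO as negative control.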
# [9] = read-out: Matrix Metallopeptidase 9 (MMP9), MMP9 (gene 4318); experiment: BSK_KF3CT_MMP9: BioMAP Diversity Plus: KF3CT Assay for Matrix Metallopeptidase 9 (MMP9) Biomarker Activity (AID 2283074); settings: primary human keratinocytes with fibroblasts; actives raise or lower the signal;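 for AC50: MMP9 protein level quantified by ELISA in the co-culture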
# Procedure, shortened: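 Values come from bidirectional fitting relative to DMSO of MMP-9 levels, which were measured by ELISA. Measurements were taken 24 h after chemical dosing of a keratinocyte and foreskin fibroblast co-culture.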
# [10] = read-out: urokinase plasminogen activator (uPA), PLAU (gene 5328); experiment: BSK_KF3CT_uPA: BioMAP Diversity Plus: KF3CT Assay for urokinase plasminogen activator (uPA) Biomarker Activity (AID 2283075); settings: primary human keratinocytes with fibroblasts; actives raise or lower the signal
# Procedure, shortened: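 Values derive from bidirectional fitting against DMSO controls. Keratinocyte/foreskin fibroblast co-cultures received chemical; 24 h later uPA was detected by ELISA, with SRB total-protein staining in parallel wells for overt cytotoxicity.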
# CD40, CD40 (gene 958) = experiment: BSK_LPS_CD40: BioMAP Diversity Plus: LPS Assay for CD40 Biomarker Activity (AID 2283076); settings: primary human HUVEC with PBMC; actives raise or lower the signal
# Procedure, shortened: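 CD40 signal, measured by ELISA, is fitted in both directions relative to DMSO vehicle. The system is an LPS-driven human vascular primary co-culture of endothelial cells and PBMC, sampled 24 h after compound addition.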
# [11] = read-out: E-selectin (Homo sapiens) (UniProt P16581); experiment: BSK_LPS_Eselectin: BioMAP Diversity Plus: LPS Assay for Eselectin Biomarker Activity (AID 2283077); settings: primary human HUVEC with PBMC; actives raise or lower the signal
# Procedure, shortened: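 Signal of E-selectin, detected by ELISA, served as the endpoint; cells were umbilical vein endothelium with PBMC, read 24 h after treatment. DMSO defined baseline, and both increases and decreases were fitted.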
# [12] = read-out: Interleukin-8 (IL8), CXCL8 (gene 3576); experiment: BSK_LPS_IL8: BioMAP Diversity Plus: LPS Assay for Interleukin-8 (IL8) Biomarker Activity (AID 2283078); settings: primary human HUVEC with PBMC; actives raise or lower the signal
# Procedure, shortened: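 Endothelial cells and PBMC from human donors are co-cultured, treated with chemicals and LPS, then assayed for IL-8 by ELISA after 24 h. Parallel SRB staining (0.1% SRB after 10% TCA fixation, 560 nm) flags cytotoxicity.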
# [13] = read-out: Interleukin-1 alpha (IL1a), IL1A (gene 3552); experiment: BSK_LPS_IL1a: BioMAP Diversity Plus: LPS Assay for Interleukin-1 alpha (IL1a) Biomarker Activity (AID 2283080); settings: primary human HUVEC with PBMC; actives raise or lower the signal
# Procedure, shortened: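 Measured: IL-1 alpha via ELISA at 24 h in LPS-activated human umbilical vein endothelium–PBMC co-culture. Baseline: DMSO, bidirectional fitting.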
# [14] = read-out: Monocyte Chemoattractant Protein-1 (MCP1), CCL2 (gene 6347); experiment: BSK_LPS_MCP1: BioMAP Diversity Plus: LPS Assay for Monocyte Chemoattractant Protein-1 (MCP1) Biomarker Activity (AID 2283081); settings: primary human HUVEC with PBMC; actives raise or lower the signal;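 for AC50: secreted MCP-1 protein quantified by ELISA in culture supernatant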
# Procedure, shortened: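 LPS-stimulated HUVEC/PBMC co-culture; chemical, 24 h; MCP-1 by ELISA; bidirectional fit vs DMSO; cytotoxicity via SRB (0.1% stain, 10% TCA fix, 560 nm) in parallel wells.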
# [15] = BSK_LPS_PGE2: BioMAP Diversity Plus: LPS Assay for Prostaglandin E2 (PGE2) Biomarker Activity (AID 2283082); settings: primary human HUVEC with PBMC; actives raise or lower the signal
# Procedure, shortened: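 PGE2 release measured by ELISA in an LPS-activated co-culture of human umbilical vein endothelial cells and peripheral blood mononuclear cells, read at 24 h post-dosing. DMSO served as baseline for bidirectional curve fitting.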
# [16] = read-out: Macrophage colony-stimulating factor (MCSF), CSF1 (gene 1435); experiment: BSK_LPS_MCSF: BioMAP Diversity Plus: LPS Assay for Macrophage colony-stimulating factor (MCSF) Biomarker Activity (AID 2283083); settings: primary human HUVEC with PBMC; actives raise or lower the signal
# Procedure, shortened: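 Compound is added to a human vascular primary co-culture of umbilical vein endothelium and blood mononuclear cells. After 24 h, M-CSF is quantified by ELISA. Signal changes are fitted in both directions against DMSO.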
# [17] = read-out: Tissue Factor, F3 (gene 2152); experiment: BSK_LPS_TissueFactor: BioMAP Diversity Plus: LPS Assay for Tissue Factor Biomarker Activity (AID 2283084); settings: primary human HUVEC with PBMC; actives raise or lower the signal
# Procedure, shortened: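 In this co-culture system of umbilical vein endothelium with PBMC, stimulated with LPS, cell-surface CD142 is detected by ELISA at 24 h. Endpoint values derive from bidirectional fitting, DMSO serving as baseline.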
# [18] = read-out: Tumor necrosis factor (Homo sapiens) (UniProt P01375); experiment: BSK_LPS_TNFa: BioMAP Diversity Plus: LPS Assay for Tumour Necrosis Factor alpha (TNFa) Biomarker Activity (AID 2283085); settings: primary human HUVEC with PBMC; actives raise or lower the signal;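 for AC50: TNFa protein level quantified by ELISA in the co-culture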
# Procedure, shortened: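 TNFa was quantified by ELISA in LPS-activated co-cultures of human endothelial cells and PBMC, 24 h post-dosing. Both increases and decreases versus DMSO were fitted.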
# [19] = read-out: Transforming growth factor beta 1 (TGFb1), TGFB1 (gene 7040); experiment: BSK_KF3CT_TGFb1: BioMAP Diversity Plus: KF3CT Assay for Transforming growth factor beta 1 (TGFb1) Biomarker Activity (AID 2283072); settings: primary human keratinocytes with fibroblasts; actives raise or lower the signal
# Procedure, shortened: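 ELISA quantifies TGF-b1 at 24 h post-dose in a primary human skin co-culture of keratinocytes and fibroblasts, with gain or loss judged against DMSO. Parallel SRB total-protein staining flags overt cytotoxicity.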
# E-selectin (Homo sapiens), sequence (P16581 whole entry, looked up): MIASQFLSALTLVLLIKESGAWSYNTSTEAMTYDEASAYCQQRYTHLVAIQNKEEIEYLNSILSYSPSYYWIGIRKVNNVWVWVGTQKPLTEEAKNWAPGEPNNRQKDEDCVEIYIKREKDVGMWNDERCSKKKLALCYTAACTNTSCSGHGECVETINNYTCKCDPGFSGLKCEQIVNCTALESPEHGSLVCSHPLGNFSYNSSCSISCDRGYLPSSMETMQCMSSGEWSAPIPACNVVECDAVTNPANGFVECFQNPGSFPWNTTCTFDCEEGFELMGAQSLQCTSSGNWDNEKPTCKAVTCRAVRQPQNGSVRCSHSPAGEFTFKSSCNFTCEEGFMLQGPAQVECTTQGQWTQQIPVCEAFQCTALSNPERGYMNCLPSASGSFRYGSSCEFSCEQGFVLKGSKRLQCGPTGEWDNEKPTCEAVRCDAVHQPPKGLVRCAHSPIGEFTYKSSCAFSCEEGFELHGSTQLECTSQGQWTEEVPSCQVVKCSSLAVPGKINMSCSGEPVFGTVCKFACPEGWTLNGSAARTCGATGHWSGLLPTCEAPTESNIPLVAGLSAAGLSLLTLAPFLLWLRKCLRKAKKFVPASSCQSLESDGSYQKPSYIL
# Tumor necrosis factor (Homo sapiens), sequence (P01375 whole entry, looked up): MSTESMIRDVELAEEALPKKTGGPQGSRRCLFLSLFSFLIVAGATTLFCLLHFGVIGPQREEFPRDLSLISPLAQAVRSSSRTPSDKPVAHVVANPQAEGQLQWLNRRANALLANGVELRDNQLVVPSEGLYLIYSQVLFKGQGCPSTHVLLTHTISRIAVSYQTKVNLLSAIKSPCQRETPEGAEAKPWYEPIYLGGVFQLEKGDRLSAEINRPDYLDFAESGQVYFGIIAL
smiles,measurement,setting,value
C=CCOCC(O)CCl (centres undefined),outcome,[1],inactive
same,outcome,[2],inactive
same,outcome,[3],inactive
same,outcome,[4],inactive
same,outcome,[5],inactive
same,outcome,[6],inactive
same,outcome,[7],inactive
same,outcome,[8],inactive
same,outcome,[9],inactive
same,outcome,[10],inactive
same,outcome,"CD40, CD40 (gene 958)",inactive
same,outcome,[11],inactive
same,outcome,[12],inactive
same,outcome,[13],inactive
same,outcome,[14],inactive
same,outcome,[15],inactive
same,outcome,[16],inactive
same,outcome,[17],inactive
same,outcome,[18],inactive
c1ccc(-c2ccccn2)nc1,outcome,[1],inactive
same,outcome,[2],inactive
same,outcome,[3],inactive
same,outcome,[4],inactive
same,outcome,[5],inactive
same,outcome,[6],inactive
same,outcome,[7],inactive
same,outcome,[19],inactive
same,outcome,[8],inactive
same,outcome,[9],inactive
same,outcome,[10],inactive
same,outcome,"CD40, CD40 (gene 958)",inactive
same,outcome,[11],inactive
same,outcome,[12],inactive
same,outcome,[13],inactive
same,outcome,[14],inactive
same,outcome,[15],inactive
same,outcome,[16],inactive
same,outcome,[17],inactive
same,outcome,[18],inactive
CCCCC(CC)COC(=O)c1ccccc1O (centres undefined),AC50,[1],14.6 µM (active)
same,AC50,[2],7.32 µM (active)
same,outcome,[3],inactive
same,outcome,[4],inactive
same,outcome,[5],inactive
same,outcome,[6],inactive
same,outcome,[7],inactive
same,outcome,[19],inactive
same,outcome,[8],inactive
same,outcome,[9],inactive
same,outcome,[10],inactive
same,AC50,"CD40, CD40 (gene 958)",18.6 µM (active)
same,outcome,[11],inactive
same,outcome,[12],inactive
same,outcome,[13],inactive
same,outcome,[14],inactive
same,outcome,[15],inactive
same,outcome,[16],inactive
same,outcome,[17],inactive
same,outcome,[18],inactive
c1ccc2c(c1)ccc1ncccc12,outcome,[1],inactive
same,outcome,[2],inactive
same,outcome,[3],inactive
same,outcome,[4],inactive
same,outcome,[5],inactive
same,AC50,[6],8.26 µM (active)
same,outcome,[7],inactive
same,outcome,[19],inactive
same,outcome,[8],inactive
same,AC50,[9],20 µM (active)
same,outcome,[10],inactive
same,AC50,"CD40, CD40 (gene 958)",20 µM (active)
same,outcome,[11],inactive
same,outcome,[12],inactive
same,AC50,[13],20 µM (active)
same,AC50,[14],3.97 µM (active)
same,outcome,[15],inactive
same,outcome,[16],inactive
same,AC50,[17],6.01 µM (active)
same,outcome,[18],inactive
O=C(Cl)c1cc(C(=O)Cl)cc(C(=O)Cl)c1,AC50,[1],15.2 µM (active)
same,AC50,[2],29.8 µM (active)
same,AC50,[3],30.8 µM (active)
same,AC50,[4],35 µM (active)
same,AC50,[5],33.2 µM (active)
same,AC50,[6],33.8 µM (active)
same,AC50,[7],25.2 µM (active)
same,AC50,[19],28.2 µM (active)
same,AC50,[8],30.1 µM (active)
same,AC50,[9],32.3 µM (active)
same,AC50,[10],30.9 µM (active)
same,AC50,"CD40, CD40 (gene 958)",15.2 µM (active)
same,AC50,[11],31.2 µM (active)
same,AC50,[12],28.8 µM (active)
same,AC50,[13],31 µM (active)
same,AC50,[14],29.9 µM (active)
same,outcome,[15],inactive
same,AC50,[16],31.1 µM (active)
same,AC50,[17],33 µM (active)
same,AC50,[18],36.7 µM (active)
